Sampled rows, rich in hits. Any-hit rate of the full collection: about 10%.
Six1-Eya2 blk: qHTS Assay for Inhibitors of the Six1/Eya2 Interaction. Homeobox protein SIX1 (Homo sapiens) + Protein phosphatase EYA2 (Homo sapiens), …. AlphaScreen GST-Six1/His-Eya2 binding, biochemical; active compounds read low. activity change, % (concentration not given with the values). hit rate 0.56% among 360,000; in the data active = activity change below about -65%; inconclusive = mostly about -30% to -63%
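Homogeneous AlphaScreen proximity assay pairing GST-Six1 with His-tagged Eya2 (added as 5X mix: 250 nM and 500 nM) in 50 mM Tris pH 8.0, 300 mM NaCl, 1 mM TCEP. Glutathione donor and nickel acceptor beads; 1 h, 37 °C, dark.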
BAZ2B inh: qHTS Assay for Inhibitors of BAZ2B; Bromodomain adjacent to zinc finger domain protein 2B (Homo sapiens), Q9UIF8; AlphaScreen BAZ2B-H3K14Ac peptide displacement; Potency, µM (series often up to 114 µM), usual class: inhibitors; hit rate 4.4% among 360,000; note: nearly all actives have a fitted effect of over 60% in size
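BAZ2B (50 nM) with biotin-H3(5-23)K14Ac peptide (50 nM) in PBS pH 7.4, 0.01% Tween-20, preformed 30 min, then compound 30 min at room temperature; top concentration 110uM. AlphaScreen streptavidin donor/nickel chelate acceptor beads (10 ug/mL final), 20 min dark, signal read.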
CtBP-E1A inh: qHTS Assay for Inhibitors of the CtBP/E1A Interaction | AlphaScreen GST-E1A/His-CtBP binding, 1536-well; active compounds read low | activity change, % (no concentration beside the values) | hit rate 0.49% among 340,000; in the data active = activity change below about -65%; inconclusive = mostly about -30% to -63%
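Steps: dispense buffer (Tris pH 8.0, NaCl 300 mM, TCEP 1 mM, BSA, Tween 20); add 5X protein mix (GST-E1A, His-CtBP, 125 nM each); pin 23 nL compound; 2 h at 37 °C, dark; add 5X beads (50 ug/mL); 1 h; read.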
G9a inh: qHTS Assay for Inhibitors of Histone Lysine Methyltransferase G9a | Histone-lysine N-methyltransferase EHMT2 (Homo sapiens), Q96KQ7 | G9a H3K9 monomethylation, AlphaScreen, 2 h | Potency, µM (top dose mostly 102 µM), actives largely listed as inhibitors | hit rate 8.8% among 350,000 | AID 504332, 2011; note: nearly all actives have a fitted effect of over 75% in size
Target sequence (Q96KQ7 913-1193 limits assumed): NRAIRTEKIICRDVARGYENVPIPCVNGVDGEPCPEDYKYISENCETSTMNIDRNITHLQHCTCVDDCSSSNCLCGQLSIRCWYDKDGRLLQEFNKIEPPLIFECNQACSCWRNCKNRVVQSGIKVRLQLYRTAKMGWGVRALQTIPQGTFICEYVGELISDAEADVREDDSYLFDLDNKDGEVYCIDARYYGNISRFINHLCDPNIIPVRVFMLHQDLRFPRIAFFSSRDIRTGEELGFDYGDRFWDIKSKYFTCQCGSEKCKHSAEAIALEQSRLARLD
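Chemiluminescent proximity detection of H3K9 monomethylation, read after 10 min bead incubation in the dark. Reaction: 20 nM G9a, 500 nM biotin-H3K9 peptide, 20 uM SAM cofactor, 2 h, room temperature, following 15 min enzyme-compound preincubation.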
JMJD2A Tudor: qHTS Assay for Inhibitors of JMJD2A-Tudor Domain; Lysine-specific demethylase 4A (Homo sapiens), O75164; AlphaScreen JMJD2A-Tudor / H3K4me3 peptide binding; Potency, µM (highest dose often 114 µM), usual class: inhibitors; hit rate 4.4% among 390,000; note: nearly all actives have a fitted effect of over 50% in size
HP1b binding inh: HTS for Inhibitors of HP1-beta Chromodomain Interactions with Methylated Histone Tails. AlphaScreen HP1-beta / biotin-H3K9me3 peptide binding. Potency, µM (doses to about 114 µM), most hits filed as inhibitors. hit rate 0.56% among 390,000. Chromobox protein homolog 1 (Homo sapiens), P83916. AID 540317, 2011; note: nearly all actives have a fitted effect of over 70% in size
Target sequence (P83916 whole entry, looked up): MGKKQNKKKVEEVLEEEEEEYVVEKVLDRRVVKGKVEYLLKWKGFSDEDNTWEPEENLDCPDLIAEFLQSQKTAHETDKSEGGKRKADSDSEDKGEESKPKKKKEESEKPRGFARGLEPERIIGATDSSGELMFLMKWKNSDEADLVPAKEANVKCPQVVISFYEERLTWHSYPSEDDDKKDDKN
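HP1-beta protein (50 nM final) preincubated 30 min at room temperature with biotinylated H3(1-18)K9me3 peptide (50 nM) in PBS pH 7.4, 0.01% Tween-20, then compound added for 30 min. AlphaScreen streptavidin donor/nickel chelate acceptor beads (10 ug/mL final), 30 min dark, luminescence read.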
Hits are given with their value; – = inactive; ? = inconclusive; · = no result given; [ ] = dose if it differs, or a comment. Unless noted, calls come from the whole dose curve; as a rule, active = well fitted inhibition curve with a large enough effect; inconclusive = small, poorly fitted or top-dose-only effect; inactive = no such curve, though single readings can be large or run the other way.

SMILES	Six1-Eya2 blk	BAZ2B inh	CtBP-E1A inh	G9a inh	JMJD2A Tudor	HP1b binding inh
CC(C)n1c(=O)c2oc3ccccc3c2n(Cc2ccccc2F)c1=O	·	–	·	–	–	–
O=C(/C=C/c1ccc(Cl)cc1)NC(=S)Nc1ccc(C(=O)O)cc1	–	50µM	–	?	22µM	?
O=c1[nH]cc(C#Cc2ccccc2)c2ncncc12	·	·	·	·	–	–
O=C(NCc1n[nH]c(=S)n1-c1cccc(C(F)(F)F)c1)c1ccc(S(=O)(=O)N2CCCC2)cc1	–	–	·	13µM	–	–
COc1cc(Cl)c(C)cc1NC(=O)COc1ccccc1[N+](=O)[O-]	–	–	–	–[0.501 µM]	–	–
CSc1nc(-c2ccco2)nn1C(=O)c1ccc(C)cc1	–	–	–	45µM	–	–
CCS(=O)(=O)Nc1cc(-c2nc3cccnc3s2)ccc1C	–	–	–	50.1µM	–	–
Oc1ccc(CN2CCN(c3ccccc3)CC2)c2cccnc12	-74.0	?	-75.4	3.16µM	–	–
CCC(=O)N1CCc2cc(S(=O)(=O)CCC(=O)Nc3ccc(OC)cc3)ccc21	–	–	·	·	–	–
Cc1cc(C)cc(NS(=O)(=O)c2ccc(NC(=S)NC(=O)c3ccc(Br)o3)cc2)c1	–	–	–	?	?	?
COc1ccc(N2CCN(C(=O)CN(c3cccc(OC)c3)S(=O)(=O)c3ccccc3)CC2)cc1	?	?	–	8.91µM	?	?
CSc1ccc(-c2ccco2)nn1	–	–	–	32µM	–	–
COc1cccc(/C=N/NC(=O)CNC(=O)c2ccncc2)c1O	–	–	·	–	–	–
O=C1c2oc3ccccc3c(=O)c2C(c2cccs2)N1CCCN1CCOCC1 (stereo not given)	–	?	–	39.8µM	–	–
Fc1ccc2cnc(-c3ccccc3)c(-c3cccc(C(F)(F)F)c3)c2c1	–	–	–	–[0.501 µM]	–	–
CCN1CCN(c2ccc(NC(=O)c3cccc(OCc4ccccc4)c3)cc2)CC1	–	–	–	?	–	–
COc1ccc(NC(=S)NC(NC(C)=O)C(Cl)(Cl)Cl)c([N+](=O)[O-])c1 (stereo not given)	–	–	–	11µM	–	?
COc1ccc(NC(=O)c2ccc(-c3ccc([N+](=O)[O-])cc3)o2)cc1OC	–	?	–	79µM	?	–
Cc1ccccc1C(=O)Nc1nc2c(s1)CC(C(C)(C)C)CC2 (stereo not given)	·	–	·	–	–	–
O=C(c1cccc(-n2cccc2)c1)N1CCN(S(=O)(=O)c2ccccc2)CC1	?	8.9µM	–	–[2.33 µM]	5.6µM	13µM
Cc1ccc(CNC(=O)c2ccc(CNS(=O)(=O)c3ccc4c(c3)C(C)(C)C(=O)N4C)cc2)o1	–	–	–	45µM	–	–
Cc1ccc(C(=O)Nc2ccc(N3CCN(S(C)(=O)=O)CC3)cc2)cc1C	–	–	–	–	–	–
CCC(=O)NC(=S)Nc1ccccc1C(=O)NC1CCCCC1	–	–	–	–	–	–
CSc1ccc(C(c2c(C(=O)O)[nH]c3ccccc23)c2c(C(=O)O)[nH]c3ccccc23)cc1	–	50µM	–	–[0.501 µM]	–	–
C/C(=N\NC(=O)c1nnn(-c2nonc2N)c1CN(C)c1ccccc1)c1ccc(O)cc1	–	–	–	–	–	–
CC1CCC(NC(=O)COC(=O)CSc2ccc(C(N)=O)cc2[N+](=O)[O-])CC1 (stereo not given)	–	–	–	50.1µM	–	–
OC1CCN(Cc2cccc(Oc3ccccc3)c2)CC1	–	–	–	–	–	–
Cc1ccc(N(Cc2ccccc2F)S(C)(=O)=O)cc1C	–	56µM	–	–	–	–
Fc1ccc(-c2[nH]ncc2CN2CCN(c3ccc(F)cc3)CC2)cc1	–	–	–	?	–	–

Compound activity from PubChem.
